The structures appear in SMILES notation. Where “and” joins values, the source holds several entries; their conditions need not be identical. Equal entries are not always repeated. Records with an inconclusive call do not appear. A number with no mark means an inactive call. Calls of active or inactive are those of the source. Calls follow the shape of the dose curve; as a rule, active = well fitted activation curve with a large enough effect; inconclusive = small, poorly fitted or top-dose-only effect; inactive = flat fitted curve, though single readings scatter.
Potency is read from the fitted curve at half-maximal effect.

This assay can be described thus: qHTS assay for environmental chemicals that activate the Aryl hydrocarbon Receptor (AhR) signaling pathway (AID 651777). Also: nearly all actives have a fitted effect of over 15% in size. As to activation: % of control where 0% means no effect. Particulars: 1A2-DRE human hepatoma cells, luciferase, 24 h; activation: stronger effect = higher value. The source says: National Center for Advancing Translational Sciences [NCATS]
NIH Chemical Genomics Center [NCGC]
U.S. Environmental Protection Agency [EPA]
National Institutes of Environmental Health Sciences [NIEHS]
National Toxicology Program [NTP]
The Aryl hydrocarbon Receptor (AhR) plays a critical role in the development of cancer or neoplasm and its formation is most likely due to genetic mutations and the influence of environment. Exposure to environmental pollutants such as polycyclic aromatic hydrocarbons (PAH), their halogenated derivatives and heterocyclic amines causes the induction of phase I and II enzymes. The transcriptional activation of CYP1A2 is directly regulated by AhR.
A cell based assay (1A2-DRE cells, developed by Puracyp, Inc., CA) was used to assess the activation of AhR. Human hepatoma cells were stably transfected with the dioxin response element (DRE) and CYP1A2 promoter fused to a luciferase gene. Increased luciferase activity can be used to identify the compounds that cause the induction of CYP1A2 and AhR activation.
1,200 cells in 5 uL/well were dispensed into white wall/solid bottom 1536-well plates using a Multidrop Combi (Thermo Scientific) dispenser. Following transfer of 23 nL compound or DMSO vehicle by a pin tool, the plates were incubated 24 hr at 37 C and 5% CO2. 5 ul One-Glo (Promega) was then added to each well and following 30 min incubation at room temperature, luciferase activity was quantified on a ViewLux CCD-based plate reader.
Background: qHTS replaces the single test concentration by a dilution series.
For the compound `C(CCOCC1CO1)COCC1CO1` (stereo not given), the activation is 0.374%.
The same measure, in the same setting: the result for `CC(C)(OOC(C)(C)c1ccccc1)c1ccccc1` reads -0.821% and 0.322%; that for `CCN(N=O)C(N)=O`, 0.0477%.
The same measure, in the same setting: in the case of `Nc1cccc(Cl)c1` it was -0.221%; in that of `O=C(O)c1cc(Cl)ccc1Cl`, -1.02%.
Still for that read-out and setting: the result for `CC12CC1(C)C(=O)N(c1cc(Cl)cc(Cl)c1)C2=O` (stereo not given) reads -0.0704% and 1.05%.
As to `ClCCCCl`, the activation is -1.95%.
On the same count and under the same terms, the result for `Oc1c(Cl)c(Cl)cc(Cl)c1Cl` reads 0.522%.
Same read-out and setting: the result for `ClC=CCl` reads 0.329%.
For the compound `CCCBr`, the activation was 0.665%.
The same measure, in the same setting: in the case of `CCCCCc1cc(O)cc(O)c1` it was 9.87%.
Same read-out and setting: the result for `ClC(Cl)C(Cl)Cl` reads -2.65%; that for `Cc1cc(C)cc(OP(=O)(Oc2cc(C)cc(C)c2)Oc2cc(C)cc(C)c2)c1`, 12.8%.
`Nc1cccc2ccccc12`: the Potency is 44.7 µM (active).
As for `CN(C)C(=O)Nc1cccc(C(F)(F)F)c1`, the activation was -0.624% and 0.852%.
The same measure, in the same setting: the result for `Cc1ccc2c(C)cccc2c1` reads -0.533%.
Still for that read-out and setting: in the case of `ClCc1ccccn1` it was -0.85% and 1.26%; in that of `O=[N+]([O-])c1ccccc1CCl`, -0.0678%.
Same read-out and setting: the result for `Clc1ccc(C(Cl)(Cl)Cl)cc1Cl` reads -0.831%.
With `Cc1cccc(N)c1C`, the activation is 0.811%.
`c1ccc(N=NNc2ccccc2)cc1`: the Potency is 12.6 µM (active) and 1.41 µM (active).
On to `CC(Cl)CCl` (stereo not given), for which the activation is 0.102%.
Still for that read-out and setting: in the case of `Nc1ccc(-c2ccccc2)cc1` it was 12.6%; in that of `Cl/C=C\Cl`, 0.819%; in that of `O=C(Cl)OCc1ccccc1`, 0.249%.
On the same count and under the same terms, in the case of `C/C=C/CC#N` it was -0.768%; in that of `C=CC(=O)OC`, 1.42%.
On the same count and under the same terms, the result for `Oc1ccc(Cl)c(Cl)c1Cl` reads 3.11%; that for `C=CCc1cc(OC)c2c(c1)OCO2`, 0.0584%; that for `N#CCBr`, 13.7%.
In the case of `Oc1cccc(Cl)c1`, the activation was -0.063%.
On the same count and under the same terms, the result for `COC(C)(C)C` reads -1.78%.
Same read-out and setting: in the case of `CCN(CC)N=O` it was -0.0915%.
As for `Cc1cccc(C)c1N`, the activation was 1.32%.
With `c1ccc2c(c1)ccc1cc3c(ccc4ccccc43)cc12`, the Potency is 2.82 µM (active).
With `c1ccc(OCC2CO2)cc1` (stereo not given), the activation is 0.197%.
Consider `CN(C)c1ccc(N(C)C)cc1`, for which the activation is 12.9%.
On the same count and under the same terms, in the case of `N#CC(O)c1ccccc1` (stereo not given) it was 0.286%; in that of `CCCCOC(=O)c1ccccc1N`, 0.138%.
The same measure, in the same setting: in the case of `BrCCc1ccccc1` it was -0.177%.

Values taken from PubChem BioAssay (NCATS).
